We go through 8 compounds from PubChem BioAssay (Tox21).

Several values for one entry are separate records, joined by “and”; a condition that tells them apart may be missing. Equal values may be shown once. Results filed as inconclusive are left out. Activity calls are given as the source filed them. Unless noted, calls follow the shape of the dose curve; as a rule, active = well fitted curve in the direction sought with a large enough effect in the repeat runs; inconclusive = weak or mixed curves; inactive = no such curve, though single readings can be large; an effect the other way counts as inactive or inconclusive.

The nature of test [1]: Caspase-3/7 induction in HepG2 cells by small molecules, qHTS assay (AID 1346978). Also: nearly all actives have a fitted effect of over 15% in size. Put shortly:
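Wild-type HepG2 cells, 2,000/well, settled 5 hr at 37 C and 5% CO2, then compound-treated for 17 hr; caspase-3/7 activity read by luminescent Caspase-Glo 3/7 after 30 min at room temperature.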

Test [2] can be described thus: Caspase-3/7 induction in CHO-K1 cells by small molecules, qHTS cell viability counter screen (AID 1346979). Also: nearly all actives have a fitted effect of over 35% in size. Also: potency is read from the fitted curve at half-maximal effect. In short, it runs like this:
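CHO-K1 wt, 1,500 cells/well; 5hr pre-incubation 37C/5% CO2; compound pin transfer (DMSO); 16hr exposure; CellTiter-Fluor added, 1hr, fluorescence read.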

The nature of test [3]: Caspase-3/7 induction in CHO-K1 cells by small molecules, qHTS assay (AID 1346980). Also: nearly all actives have a fitted effect of over 15% in size. Put shortly: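 Wild-type CHO-K1 cells exposed to compounds for 17hr at 37 C, 5% CO2. Caspase-3/7 activity then measured by Caspase-Glo 3/7 luminescence after 30min at room temperature.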
Test [4] in a line: Caspase-3/7 induction in HepG2 cells by small molecules, qHTS cell viability counter screen (AID 1346981). Also: nearly all actives have a fitted effect of over 30% in size. Also: potency is read from the fitted curve at half-maximal effect. Put shortly:
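Steps: seed 2,000 HepG2 cells per well; incubate 5 hr at 37 C; pin-add compounds in DMSO; incubate 16 hr; add CellTiter-Fluor; after 1 hr at 37 C and 5% CO2, read fluorescence.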

Test [5] concerns the target Nuclear receptor subfamily 1 group I member 2 (Homo sapiens) (UniProt O75469). The test can be described thus: Human pregnane X receptor (PXR) small molecule agonists, qHTS assay (AID 1346982). Also: nearly all actives have a fitted effect of over 35% in size. Also: potency is read from the fitted curve at half-maximal effect. Put shortly: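 Agonist mode qHTS: PXR-Luc HepG2 cells plated 5 hr before DMSO-dissolved compounds were pinned in, cultured 24 hr at 37 C, 5% CO2; ONE-Glo luminescence readout.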

In test [6] the target is Acetylcholinesterase (Homo sapiens) (UniProt P22303). The test can be described thus: Acetylcholinesterase (AChE) small molecule antagonists: enzyme-based qHTS assay (AID 1347397; calls by dose curve; also: nearly all actives have a fitted effect of over 55% in size; also: potency is read from the fitted curve at half-maximal effect). Particulars: Potency: AChE enzyme activity inhibition. In short, it runs like this: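 Recombinant human AChE (50 mU/mL) preincubated with compound 30 min at room temperature; acetylthiocholine plus DTNB then added, and thiocholine formation read colorimetrically after 10 min at room temperature. DMSO served as vehicle control.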
Acetylcholinesterase (Homo sapiens), sequence (P22303 whole entry, looked up): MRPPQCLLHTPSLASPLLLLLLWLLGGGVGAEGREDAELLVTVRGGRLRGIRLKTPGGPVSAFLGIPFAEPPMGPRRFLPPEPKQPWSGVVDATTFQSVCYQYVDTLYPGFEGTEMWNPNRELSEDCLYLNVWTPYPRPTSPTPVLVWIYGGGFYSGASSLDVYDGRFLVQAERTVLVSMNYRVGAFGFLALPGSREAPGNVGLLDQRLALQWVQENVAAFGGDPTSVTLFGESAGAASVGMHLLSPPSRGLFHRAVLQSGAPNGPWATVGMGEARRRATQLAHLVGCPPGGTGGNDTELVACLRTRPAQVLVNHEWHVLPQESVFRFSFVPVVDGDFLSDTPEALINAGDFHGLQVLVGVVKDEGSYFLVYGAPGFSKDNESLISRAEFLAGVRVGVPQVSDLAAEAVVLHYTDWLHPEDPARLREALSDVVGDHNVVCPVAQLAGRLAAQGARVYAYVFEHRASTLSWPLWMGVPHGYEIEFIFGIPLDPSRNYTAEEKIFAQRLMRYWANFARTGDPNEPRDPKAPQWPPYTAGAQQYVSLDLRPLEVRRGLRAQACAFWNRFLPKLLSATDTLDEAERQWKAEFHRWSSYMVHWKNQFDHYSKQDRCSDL

For test [7] the target is unchanged. The test can be described thus: Acetylcholinesterase (AChE) small molecule antagonists: fluorescence cell-based qHTS assay (AID 1347398; calls by dose curve; also: nearly all actives have a fitted effect of over 50% in size; also: potency is read from the fitted curve at half-maximal effect). To be noted: Potency: AChE activity. In short, it runs like this:
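SH-SY5Y cells (2000/well), attached overnight, incubated with compound 30 min at 37 C. Acetylthiocholine plus Thiolite Green then added for 40 min at room temperature. Thiocholine fluorescence (Ex/Em 490/520 nm) reports cellular AChE activity.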

For test [8] the target is unchanged. The test can be described thus: Acetylcholinesterase (AChE) small molecule antagonists: enzyme-based qHTS assay with human liver microsomes (AID 1347399; calls by dose curve; also: nearly all actives have a fitted effect of over 60% in size; also: potency is read from the fitted curve at half-maximal effect). Particulars: Potency: qHTS inhibition. Put shortly: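 Recombinant human AChE (50 mU/mL in the enzyme mix) and human liver microsomes (0.25 mg/mL final) were preincubated with compound and NADPH (0.25 mg/mL final) for 30 min at 37 C. Acetylthiocholine/DTNB was then added; thiocholine was read colorimetrically after 10 min at room temperature.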

Test [9] has as its target Cytochrome P450 2D6 (Homo sapiens) (UniProt P10635). The test can be described thus: Cytochrome P450 Family 2 Subfamily D Member 6 (CYP2D6) small molecule antagonists: luciferase reporter qHTS assay (AID 1671196). Also: nearly all actives have a fitted effect of over 50% in size. Also: potency is read from the fitted curve at half-maximal effect. In short, it runs like this: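 P450-Glo format: CYP2D6 converts a proluciferin substrate to luciferin in an NADPH-driven reaction lasting 1 h at room temperature. Light output, proportional to CYP2D6 activity, reflects interference by test chemicals.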

The target of test [10] is Cytochrome P450 2C19 (Homo sapiens) (UniProt P33261). In words: Cytochrome P450 Family 2 Subfamily C Member 19 (CYP2C19) small molecule antagonists: luciferase reporter qHTS assay (AID 1671197). Also: nearly all actives have a fitted effect of over 65% in size. Also: potency is read from the fitted curve at half-maximal effect. Put shortly:
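Compounds were tested on CYP2C19 activity via proluciferin conversion to luciferin. The 37C, 1 h reaction followed NADPH addition; detection reagent stopped it.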

The target of test [11] is Cytochrome P450 1A2 (Homo sapiens) (UniProt P05177). In words: Cytochrome P450 Family 1 Subfamily A Member 2 (CYP1A2) small molecule antagonists: luciferase reporter qHTS assay (AID 1671199). Also: nearly all actives have a fitted effect of over 50% in size. Also: potency is read from the fitted curve at half-maximal effect. In short, it runs like this: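 Inhibition of CYP1A2 conversion of proluciferin to luciferin, detected by luminescence. Reaction run 1 h at room temperature with NADPH regeneration after brief compound preincubation.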
Cytochrome P450 1A2 (Homo sapiens), sequence (P05177 whole entry, looked up): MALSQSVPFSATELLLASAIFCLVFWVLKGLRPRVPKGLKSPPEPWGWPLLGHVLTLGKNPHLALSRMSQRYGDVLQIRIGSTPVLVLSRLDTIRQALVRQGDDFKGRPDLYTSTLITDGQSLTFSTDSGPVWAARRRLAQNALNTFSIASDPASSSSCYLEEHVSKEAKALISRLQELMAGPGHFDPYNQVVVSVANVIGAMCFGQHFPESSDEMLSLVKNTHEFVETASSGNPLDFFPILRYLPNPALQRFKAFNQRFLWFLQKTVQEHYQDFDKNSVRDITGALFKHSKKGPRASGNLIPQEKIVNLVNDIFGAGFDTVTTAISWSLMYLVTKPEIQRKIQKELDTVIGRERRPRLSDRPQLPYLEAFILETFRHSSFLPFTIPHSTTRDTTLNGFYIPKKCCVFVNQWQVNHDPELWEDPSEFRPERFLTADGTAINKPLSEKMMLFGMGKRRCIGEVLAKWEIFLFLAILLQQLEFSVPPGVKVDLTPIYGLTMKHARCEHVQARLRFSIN

In test [12] the target is Voltage-gated inwardly rectifying potassium channel KCNH2 (Homo sapiens) (UniProt Q12809). In words: Human Ether-a-go-go-Related Gene (hERG) channel small molecule antagonists: fluorescence cell-based qHTS assay (AID 1671200).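 Also: hERG-expressing U2OS cells given a thallium stimulus after FluxOR II dye loading; series mostly up to about 77 µM; nearly all actives have a fitted effect of over 50% in size.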 In short, it runs like this:
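Read-out: thallium influx as a surrogate for potassium, tracked as fluorescence (480 nm ex/540 nm em) every second for 2 min after Stimulus Buffer addition in dye-loaded hERG-U2OS cells.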

Test [13] has as its target Acetylcholinesterase (Homo sapiens) (UniProt P22303). The test can be described thus: Acetylcholinesterase (AChE) small molecule antagonists: colormetric cell-based qHTS assay (AID 1347395; calls by dose curve; also: nearly all actives have a fitted effect of over 30% in size; also: potency is read from the fitted curve at half-maximal effect). In short, it runs like this:
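SH-SY5Y cells; cpd 30 min 37 C; + DTNB/acetylthiocholine, 90 min 37 C; colorimetric thiocholine read; qHTS.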

Test [14] has as its target Cytochrome P450 2C9 (Homo sapiens) (UniProt P11712). The test can be described thus: Cytochrome P450 Family 2 Subfamily C Member 9 (CYP2C9) small molecule antagonists: luciferase reporter qHTS assay (AID 1671198). Also: nearly all actives have a fitted effect of over 50% in size. Also: potency is read from the fitted curve at half-maximal effect. In short, it runs like this: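 P450-Glo proluciferin substrate with CYP2C9 enzyme; 10 min RT preincubation, then NADPH regeneration 1 h at 37C; luciferin detection reagent 20 min RT, luminescence in relative luminescence units.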

In test [15] the target is Cytochrome P450 3A4 (Homo sapiens) (UniProt P08684). The test can be described thus: Cytochrome P450 Family 3 Subfamily A Member 4 (CYP3A4) small molecule antagonists: luciferase reporter qHTS assay (AID 1671201). Also: nearly all actives have a fitted effect of over 50% in size. Also: potency is read from the fitted curve at half-maximal effect. In short, it runs like this: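 Luminescent readout (RLU) proportional to CYP3A4 activity, from luciferin generated off a proluciferin substrate. Enzyme–substrate mix plus compound 10 min at room temp, NADPH regeneration 1 h, detection reagent 20 min.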
Cytochrome P450 3A4 (Homo sapiens), sequence (P08684 whole entry, looked up): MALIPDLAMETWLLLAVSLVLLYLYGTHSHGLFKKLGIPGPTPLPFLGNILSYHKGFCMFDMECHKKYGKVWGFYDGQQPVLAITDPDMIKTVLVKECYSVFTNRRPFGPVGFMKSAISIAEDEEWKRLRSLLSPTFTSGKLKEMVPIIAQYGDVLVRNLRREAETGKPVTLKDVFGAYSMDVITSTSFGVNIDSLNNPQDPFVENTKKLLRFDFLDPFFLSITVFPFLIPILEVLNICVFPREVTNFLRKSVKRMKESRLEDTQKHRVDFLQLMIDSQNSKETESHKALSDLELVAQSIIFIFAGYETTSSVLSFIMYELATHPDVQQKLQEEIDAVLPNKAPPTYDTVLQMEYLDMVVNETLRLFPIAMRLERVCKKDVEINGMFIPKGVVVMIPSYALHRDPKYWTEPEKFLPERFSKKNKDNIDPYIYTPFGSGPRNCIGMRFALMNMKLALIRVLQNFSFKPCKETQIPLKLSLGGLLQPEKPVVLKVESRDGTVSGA

Nuclear receptor subfamily 1 group I member 2 (Homo sapiens), sequence (O75469 whole entry, looked up): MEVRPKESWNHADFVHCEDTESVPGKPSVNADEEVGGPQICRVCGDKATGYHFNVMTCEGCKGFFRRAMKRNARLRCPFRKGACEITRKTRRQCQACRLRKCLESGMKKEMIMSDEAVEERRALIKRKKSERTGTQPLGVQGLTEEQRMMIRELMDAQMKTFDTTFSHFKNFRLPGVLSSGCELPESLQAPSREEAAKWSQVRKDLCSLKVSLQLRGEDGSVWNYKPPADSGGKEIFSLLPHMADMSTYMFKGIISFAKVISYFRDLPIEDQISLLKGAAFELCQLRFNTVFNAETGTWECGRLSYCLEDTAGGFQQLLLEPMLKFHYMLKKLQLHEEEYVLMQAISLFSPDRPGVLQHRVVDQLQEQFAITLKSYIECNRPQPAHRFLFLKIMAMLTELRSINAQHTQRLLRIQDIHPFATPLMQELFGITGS
Cytochrome P450 2C9 (Homo sapiens), sequence (P11712 whole entry, looked up): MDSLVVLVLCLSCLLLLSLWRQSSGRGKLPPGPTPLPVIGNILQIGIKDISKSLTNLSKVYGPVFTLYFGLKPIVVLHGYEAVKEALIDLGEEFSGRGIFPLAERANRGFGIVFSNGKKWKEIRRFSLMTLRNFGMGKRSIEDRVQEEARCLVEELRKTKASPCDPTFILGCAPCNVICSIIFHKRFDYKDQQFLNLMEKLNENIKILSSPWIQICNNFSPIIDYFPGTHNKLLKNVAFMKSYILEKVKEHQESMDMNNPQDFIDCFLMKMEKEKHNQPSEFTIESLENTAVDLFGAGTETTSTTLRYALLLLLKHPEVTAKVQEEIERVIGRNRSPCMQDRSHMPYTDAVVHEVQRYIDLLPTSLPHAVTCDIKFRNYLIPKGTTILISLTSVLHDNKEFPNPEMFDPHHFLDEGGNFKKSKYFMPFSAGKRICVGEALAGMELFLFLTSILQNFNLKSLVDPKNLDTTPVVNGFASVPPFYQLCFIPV
Cytochrome P450 2C19 (Homo sapiens), sequence (P33261 whole entry, looked up): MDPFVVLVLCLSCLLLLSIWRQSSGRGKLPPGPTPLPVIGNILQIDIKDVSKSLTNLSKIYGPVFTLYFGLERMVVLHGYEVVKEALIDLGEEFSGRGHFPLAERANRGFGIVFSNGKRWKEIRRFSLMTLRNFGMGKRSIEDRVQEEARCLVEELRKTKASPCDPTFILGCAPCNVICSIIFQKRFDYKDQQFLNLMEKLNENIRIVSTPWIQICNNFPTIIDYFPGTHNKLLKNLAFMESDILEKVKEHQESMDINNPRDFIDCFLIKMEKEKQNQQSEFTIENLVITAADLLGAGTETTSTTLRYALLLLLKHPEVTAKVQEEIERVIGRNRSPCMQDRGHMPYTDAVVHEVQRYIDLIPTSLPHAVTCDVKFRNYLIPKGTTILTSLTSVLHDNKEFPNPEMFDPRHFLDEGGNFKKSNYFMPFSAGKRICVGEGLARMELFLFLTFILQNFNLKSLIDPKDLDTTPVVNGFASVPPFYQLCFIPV
Voltage-gated inwardly rectifying potassium channel KCNH2 (Homo sapiens), sequence (Q12809 whole entry, looked up): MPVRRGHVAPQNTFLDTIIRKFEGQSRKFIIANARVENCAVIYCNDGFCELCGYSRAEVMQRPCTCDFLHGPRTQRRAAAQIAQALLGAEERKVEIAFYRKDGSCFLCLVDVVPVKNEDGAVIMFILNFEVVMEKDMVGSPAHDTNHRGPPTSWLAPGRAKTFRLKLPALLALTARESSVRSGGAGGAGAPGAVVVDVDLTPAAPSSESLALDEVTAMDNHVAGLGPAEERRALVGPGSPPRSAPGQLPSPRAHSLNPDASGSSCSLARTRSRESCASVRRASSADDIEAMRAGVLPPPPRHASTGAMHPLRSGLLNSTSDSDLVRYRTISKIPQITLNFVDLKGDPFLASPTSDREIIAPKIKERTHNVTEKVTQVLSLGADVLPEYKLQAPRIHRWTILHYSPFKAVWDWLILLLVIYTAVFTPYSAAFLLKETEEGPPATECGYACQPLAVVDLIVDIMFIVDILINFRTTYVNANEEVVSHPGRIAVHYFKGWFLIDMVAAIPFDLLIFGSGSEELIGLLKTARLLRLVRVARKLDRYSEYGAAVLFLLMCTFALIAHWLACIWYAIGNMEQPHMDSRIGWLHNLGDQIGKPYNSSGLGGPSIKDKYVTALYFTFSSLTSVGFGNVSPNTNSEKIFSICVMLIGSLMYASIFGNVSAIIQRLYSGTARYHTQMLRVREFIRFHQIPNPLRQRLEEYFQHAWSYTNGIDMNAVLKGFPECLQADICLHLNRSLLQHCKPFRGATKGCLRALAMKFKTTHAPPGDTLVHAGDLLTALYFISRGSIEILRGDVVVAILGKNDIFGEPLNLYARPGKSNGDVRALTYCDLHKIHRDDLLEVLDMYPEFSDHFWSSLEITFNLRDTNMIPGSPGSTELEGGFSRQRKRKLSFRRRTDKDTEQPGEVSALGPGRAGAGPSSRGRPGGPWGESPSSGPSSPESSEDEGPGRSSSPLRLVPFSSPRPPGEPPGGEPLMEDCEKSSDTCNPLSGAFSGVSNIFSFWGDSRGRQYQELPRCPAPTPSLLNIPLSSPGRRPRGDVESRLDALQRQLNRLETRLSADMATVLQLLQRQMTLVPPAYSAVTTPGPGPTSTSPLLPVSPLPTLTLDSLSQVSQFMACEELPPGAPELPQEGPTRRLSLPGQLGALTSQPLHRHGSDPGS
Cytochrome P450 2D6 (Homo sapiens), sequence (P10635 whole entry, looked up): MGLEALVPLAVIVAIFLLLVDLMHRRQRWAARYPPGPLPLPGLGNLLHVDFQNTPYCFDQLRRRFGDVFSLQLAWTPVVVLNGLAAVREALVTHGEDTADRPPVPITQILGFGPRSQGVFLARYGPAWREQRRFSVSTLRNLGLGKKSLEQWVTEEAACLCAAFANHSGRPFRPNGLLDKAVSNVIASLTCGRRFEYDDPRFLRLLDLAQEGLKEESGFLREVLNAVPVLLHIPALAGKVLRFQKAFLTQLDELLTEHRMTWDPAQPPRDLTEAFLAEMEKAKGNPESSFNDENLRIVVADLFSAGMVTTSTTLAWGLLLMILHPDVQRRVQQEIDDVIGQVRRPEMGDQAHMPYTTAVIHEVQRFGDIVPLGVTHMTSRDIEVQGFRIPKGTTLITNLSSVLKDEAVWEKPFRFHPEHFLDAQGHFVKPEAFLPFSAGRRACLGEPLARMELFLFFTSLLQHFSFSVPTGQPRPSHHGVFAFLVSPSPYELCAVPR

In the case of `N#C/C(N)=C(/N)C#N`, the Potency entry in test [1], in test [2], in [3], in test [4], in test [5] and in test [6] was “inactive” in each case. Moreover, the Potency entry in [7], in test [8], in test [9] and in test [12] was “inactive” in each case. In addition, the Potency in [10] is 30.8 µM (active); in test [11] it was 21.8 µM (active).
As to `II`, the Potency result in test [1], in test [3], in test [4], in test [5], in test [13] and in test [7] was “inactive” in each case. The Potency entry in test [8] and in [12] was “inactive” each time. Also, the Potency in [2] was 54.5 µM (active); in [9], 28.3 µM (active); in test [10], 56.4 µM (active); in test [14], 31.7 µM (active); in [11] it was 71 µM (active).
As to `O=S1(=O)OC(c2cc(Br)c(O)c(Br)c2)(c2cc(Br)c(O)c(Br)c2)c2ccccc21`, the Potency result in [1], in [3], in [5], in test [6], in test [7] and in test [8] was “inactive” throughout. Moreover, in test [12], the Potency entry was “inactive”. Besides, the Potency in test [2] was 25 µM (active); in test [4] it was 25 µM (active); in test [9] it was 58 µM (active); in test [10], 73 µM (active); in test [14], 16.3 µM (active); in [11] it was 32.6 µM (active).
Take `O=C(O)c1ccccc1C(=O)Nc1cccc2ccccc12`: the Potency result in test [1], in test [2], in test [3], in test [4], in test [13] and in [7] was “inactive” each time. Besides, the Potency result in test [8] and in test [12] was “inactive” each time. In addition, the Potency was 38.6 µM (active) in test [5]; 31.7 µM (active) in [9]; 15.9 µM (active) in test [10]; 17.8 µM (active) in test [14]; 12.6 µM (active) in [11].
On to `CCOP(=O)(OCC)SCCSCC`, for which the Potency entry in test [1], in [2], in test [3], in test [4], in [14] and in test [12] was “inactive” throughout. In [15], the Potency result is “inactive”. Besides, the Potency in test [5] is 58.3 µM (active); in [13] it was 3.4 µM (active) and 7.96 µM (active); in test [6], 7.61 µM (active) and 20 µM (active); in test [7], 3.03 µM (active) and 10 µM (active); in test [8], 17 µM (active) and 35.6 µM (active); in test [10], 21.4 µM (active) and 35.6 µM (active). The Potency in test [11] was 34 µM (active).
Regarding `CCCCC(CC)COP(=O)(Oc1ccccc1)Oc1ccccc1` (stereo unspecified), the Potency result in test [1], in [2], in test [3], in test [4], in [13] and in test [7] was “inactive” in each case. Moreover, the Potency result in test [8] and in test [9] was “inactive” throughout. The Potency was 7.7 µM (active) in test [5]; 2.83 µM (active) in test [10]; 3.99 µM (active) in test [14]; 25.2 µM (active) in test [11]; 5.64 µM (active) in [15].
In the case of `CC1(C)[C@H](C=C(Cl)Cl)[C@@H]1C(=O)O[C@@H](C#N)c1cccc(Oc2ccccc2)c1`, the Potency result in [1], in [2], in test [3], in test [4], in test [13] and in test [6] was “inactive” throughout. The Potency entry in [7], in test [8], in test [11], in test [12] and in test [15] was “inactive” in each case. Further, the Potency in test [5] was 4.33 µM (active); in test [10] it was 7.96 µM (active); in test [14] it was 3.56 µM (active).
As to `COc1nn(C(=O)NS(=O)(=O)c2ccccc2OC(F)(F)F)c(=O)n1C`, the Potency result in [1], in test [2], in [3], in test [4], in test [5] and in test [13] was “inactive” each time. Further, the Potency entry in test [7], in test [8], in [9], in test [10], in [11] and in test [12] was “inactive” throughout. Also, in [15], the Potency result is “inactive”. Besides, the Potency in test [14] was 32.5 µM (active).
